From PubChem BioAssay AID1159580 (chemical genetic matrix, 2015)
“And” between values parts separate entries of the source, which are not always exact repeats. Identical values can stand only once. About 2,000 (36%) of roughly 5,500 compounds were called active. About 18% were inconclusive and are not listed. Cut-off read from the data, not from the text of the source: active = normalized growth mostly below about 0.91 (no sharp cut-off); inconclusive = no clear call, values can overlap the other calls; inactive = mostly above about 0.92. This is one part of the list.

Assay: chemical genetic growth profiling, strain panel (AID 1159580);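 note: tested at 20 µM; growth read once vehicle control cultures reached saturation at 30 °C; 1 = growth at the plate median or of vehicle wells; lower values mean less growth of the strain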
Conditions: S. cerevisiae deletion strains, growth OD

Measured: normalized growth

O=c1[nH]c2ccccc2n1C1CCN(CCCC(c2ccc(F)cc2)c2ccc(F)cc2)CC1
inactive: locus YAL013W, strain DEP1, hits give low values 1.01 and 0.995 | locus YAL026C, strain drs2, hits give low values 0.948 | locus YAL030W, strain snc1, hits give low values 0.963 | locus YAL040C, strain CLN3, hits give low values 1.03 | locus YBL061C, strain skt5, hits give low values 0.967 | locus YBR021W, strain FUR4, hits give low values 0.969 | locus YBR023C, strain chs3, hits give low values 0.918 | locus YBR171W, strain sec66, hits give low values 1.03 | locus YBR229C, strain ROT2, hits give low values 0.948 | locus YBR231C, strain swc5, hits give low values 0.92 | locus YBR279W, strain paf1, hits give low values 0.953 | locus YCL011C, strain gbp2, hits give low values 0.93 | locus YCL016C, strain dcc1, hits give low values 0.95 | locus YCL029C, strain bik1, hits give low values 0.986 | locus YCL061C, strain MRC1 (second series), hits give low values 1.01 | locus YCL061C, strain MRC1, hits give low values 0.95 | locus YCL069W, strain vba3, hits give low values 1 | locus YCR088W, strain abp1, hits give low values 1 | locus YDL005C, strain med2, hits give low values 1.01 | locus YDL035C, strain GPR1, hits give low values 0.968 | locus YDL040C, strain nat1, hits give low values 1.01 | locus YDL074C, strain BRE1, hits give low values 0.904 | locus YDL101C, strain DUN1, hits give low values 0.978 | locus YDL134C, strain PPH21, hits give low values 0.972 | locus YDL185W, strain tfp1, hits give low values 0.997 | locus YDL192W, strain arf1, hits give low values 1 | locus YDR001C, strain nth1, hits give low values 1.02 | locus YDR101C, strain arx1, hits give low values 1 | locus YDR150W, strain NUM1, hits give low values 0.973 | locus YDR159W, strain sac3, hits give low values 0.92 | locus YDR162C, strain NBP2, hits give low values 0.975 | locus YDR195W, strain ref2 1.05 | locus YDR297W, strain sur2, hits give low values 0.959 | locus YDR318W, strain mcm21, hits give low values 0.975 | locus YDR334W, strain swr1, hits give low values 1.01 | locus YDR335W, strain msn5, hits give low values 0.959 | locus YDR363W, strain ESC2, hits give low values 0.989 | locus YDR502C, strain sam2, hits give low values 0.986 | locus YEL003W, strain gim4, hits give low values 0.944 | locus YEL037C, strain rad23, hits give low values 0.936 | locus YEL061C, strain CIN8 (second series), hits give low values 1.01 | locus YEL061C, strain CIN8, hits give low values 0.989 | locus YER015W, strain faa2, hits give low values 0.953 | locus YER016W, strain bim1, hits give low values 0.961 | locus YER110C, hits give low values 0.993 | locus YER111C, strain swi4, hits give low values 1.02 | locus YER155C, strain BEM2, hits give low values 1.02 | locus YER167W, strain BCK2, hits give low values 0.99 | locus YGL078C, strain dbp3, hits give low values 0.994 | locus YGL086W, strain mad1, hits give low values 0.986 | locus YGL167C, strain pmr1, hits give low values 1.01 | locus YGL173C, strain kem1, hits give low values 0.936 | locus YGL227W, strain vid30, hits give low values 1.03 | locus YGL240W, strain doc1, hits give low values 0.916 | locus YGL248W, strain PDE1, hits give low values 0.979 | locus YGL253W, strain hxk2, hits give low values 0.938 | locus YGR078C, strain PAC10, hits give low values 0.967 | locus YGR135W, strain pre9, hits give low values 0.926 | locus YGR229C, strain SMI1, hits give low values 0.949 | locus YGR252W, strain gcn5, hits give low values 0.782 | locus YHR013C, strain ard1, hits give low values 1.02 | locus YHR027C, strain rpn1, hits give low values 0.927 | locus YHR030C, strain SLT2, hits give low values 0.995 and 0.973 | locus YHR079C, strain IRE1 (second series), hits give low values 0.994 | locus YHR079C, strain IRE1, hits give low values 0.942 | locus YHR094C, strain hxt1, hits give low values 0.995 | locus YHR129C, strain ARP1, hits give low values 0.987 | locus YHR142W, strain chs7, hits give low values 0.915 | locus YHR200W, strain rpn10, hits give low values 0.988 | locus YIL066C, strain RNR3, hits give low values 0.968 | locus YIL125W, strain kgd1, hits give low values 0.995 | locus YIR030C, strain dcg1, hits give low values 1 | locus YJL092W, strain hpr5, hits give low values 0.936 | locus YJL095W, strain BCK1 (second series), hits give low values 0.973 | locus YJL095W, strain BCK1, hits give low values 1.01 and 0.96 | locus YJL115W, strain asf1, hits give low values 1.02 | locus YJL129C, strain trk1, hits give low values 0.885 | locus YJL134W, strain LCB3, hits give low values 0.993 | locus YJL154C, strain vps35, hits give low values 1.01 | locus YJL164C, strain tpk1, hits give low values 0.937 | locus YJL166W, strain qcr8, hits give low values 0.947 | locus YJL168C, strain set2, hits give low values 0.997 | locus YJL187C, strain SWE1 (second series), hits give low values 0.97 | locus YJR043C, strain POL32, hits give low values 0.996 | locus YJR066W, strain TOR1, hits give low values 0.93
active: locus YAL021C, strain ccr4, hits give low values 0.839 | locus YBR009C, strain hhf1, hits give low values 0.875 | locus YDR069C, strain doa4, hits give low values 0.854 | locus YDR137W, strain rgp1, hits give low values 1.26 [resistant] | locus YDR388W, hits give low values 0.838 | locus YDR392W, strain spt3, hits give low values 0.646 | locus YER155C, strain BEM2 (second series), hits give low values 0.707 | locus YFR010W, strain ubp6, hits give low values 0.878 | locus YIL073C, strain SPO22, hits give low values 1.72 [resistant]
